Our source for the nuclear beta-catenin stimulation values is PubChem BioAssay.

Each structure is given as a SMILES string.

The nature of the test: stimulators of nuclear beta-catenin in C2C12, primary screen, imaging, WNT3A-conditioned medium, mouse C2C12, NPC library (AID 1117326). Further: reference of the scale not given here. As to conditions: stimulation, at 2 µM, stronger effect = higher value.
For the compound `COc1cc(N)c(Cl)cc1C(=O)NC1CCN(CCCOc2ccc(F)cc2)CC1OC` (stereo not given), the nuclear beta-catenin stimulation amounted to 3.1%. `O=C(OOC(=O)c1ccccc1)c1ccccc1`: the nuclear beta-catenin stimulation turned out to be 0.3%. In the case of `C[C@@]12C(=O)OC(=O)[C@]1(C)C1CCC2O1`, the nuclear beta-catenin stimulation was 49.7%.

`CCOCC(O)COc1ccc(NC(=O)CC[S+](C)C)cc1` (stereo not given): the nuclear beta-catenin stimulation is -0.3%. Under `C[N+](C)(C)CCCCCCCCCC[N+](C)(C)C` stands -0.9%; under `CC[C@@H](CO)NCCN[C@@H](CC)CO`, 4.7%; under `Cc1ncc(CSSCc2cnc(C)c(O)c2CO)c(CO)c1O`, -2.2%. Under `O=C(O)CN(CC(=O)O)Cc1cc2c(-c3ccccc3C(=O)O)c3cc(CN(CC(=O)O)CC(=O)O)c(=O)cc-3oc2cc1O` stands -0.6%; under `CC1=C(C/C=C(\C)CCC[C@H](C)CCC[C@H](C)CCCC(C)C)C(=O)c2ccccc2C1=O`, -0.8%; under `OCCc1ccccc1`, -0.1%. In the case of `O=C1c2ccccc2C(=O)C1c1ccc(Br)cc1`, the nuclear beta-catenin stimulation was 1.3%.

As for `CCOC(=O)c1ccc(O)cc1`, the nuclear beta-catenin stimulation came out at 0.9%. As to `O=C(CCCl)NCc1ccccc1`, the nuclear beta-catenin stimulation stood at 8.3%. Under `CC1(C)[C@@H]2CC[C@@]1(C)C(=O)C2` stands 0.6%; under `Cc1cc(C(C#N)c2ccc(Cl)cc2)c(Cl)cc1NC(=O)c1cc(I)cc(I)c1O` (stereo not given), 1.5%.

As to `CC(C)CCCC(C)N` (stereo not given), the nuclear beta-catenin stimulation turned out to be 2%.

As for `NCCNCCNCCN`, the nuclear beta-catenin stimulation amounted to 0.7%.

As for `Nc1ncn([C@H]2C[C@H](O)[C@@H](CO)O2)c(=O)n1`, the nuclear beta-catenin stimulation came to 4.5%. In the case of `CC(O)Cn1cnc2c1c(=O)n(C)c(=O)n2C` (stereo not given) it was 0.4%. As to `CC(=O)NCc1c(I)c(NC(C)=O)c(I)c(C(=O)O)c1I`, the nuclear beta-catenin stimulation is -1.3%.

As for `O=S(=O)(O)CCCS(=O)(=O)O`, the nuclear beta-catenin stimulation was -0.3%. Under `CNCc1ccccc1` stands 0.6%; under `CCN(CC)CCOc1ccc2c(c1)C(=O)c1cc(OCCN(CC)CC)ccc1-2`, 0.3%.

For the compound `CN(C)CCCOc1nn(Cc2ccccc2)c2ccccc12`, the nuclear beta-catenin stimulation came out at 0.5%. As for `CCCCCCCCCCOc1cc2c(=O)c(C(=O)OCC)c[nH]c2cc1OCC`, the nuclear beta-catenin stimulation was -0.1%.

For the compound `NC(=O)c1cc[n+](CC2=C(C(=O)[O-])N3C(=O)[C@@H](NC(=O)Cc4cccs4)[C@H]3SC2)cc1`, the nuclear beta-catenin stimulation is -0.6%. Under `Cc1c(F)c(N2CCNC(C)C2)cc2c1c(=O)c(C(=O)O)cn2C1CC1` (stereo not given) stands -0.2%; under `Cc1cc2nc3ccc(=[N+](C)C)cc-3sc2cc1N`, 1%. Under `NC(=O)C1(N2CCCCC2)CCN(CCCC(=O)c2ccc(F)cc2)CC1` stands -2%. Under `CC(=O)NC(Cc1ccccc1)C(=O)O` (stereo not given) stands -0.2%. `O=C(Nc1ccc(C(=O)O)c(O)c1)c1ccccc1`: the nuclear beta-catenin stimulation was 0.4%.

`CC(C)=CCC/C(C)=C/CO`: the nuclear beta-catenin stimulation amounted to 3%. In the case of `CC1=C(/C=C/C(C)=C/C=C/C(C)=C/C(=O)Nc2ccc(O)cc2)C(C)(C)CCC1` it was 39.9%; in that of `O=C1OC2(c3ccc(O)cc3Oc3cc(O)ccc32)c2ccccc21`, 3.4%; in that of `COc1cc(C(=O)NCCCCCC(=O)O)cc(OC)c1OC`, -2.6%. In the case of `OC1C(O)C(O)C(O)C(O)C1O` (stereo not given), the nuclear beta-catenin stimulation was 0.4%. Under `Nc1nc(Cl)nc2c1ncn2[C@@H]1O[C@H](CO)[C@@H](O)[C@@H]1F` stands 17.4%; under `CC(O)(P(=O)(O)O)P(=O)(O)O`, 1.7%; under `CC(=O)OCC(=O)[C@@]1(O)CCC2C3CCC4=CC(=O)CC[C@]4(C)C3[C@@H](O)C[C@@]21C` (stereo not given in full), -0.8%. In the case of `NC(=O)CCCCC1CCSS1` (stereo not given) it was 2.1%.
